Laboratory results published in the supplement of paper PMC5662767.
Structures can show the parent of a compound that is named as a salt.

System: Drosophila S2 cl14 SmoIP sensor cells
Test: normalized SmoIP GFP fluorescence (untreated unstimulated = 0%, untreated Hh-stimulated = 100%); higher = more Smo activation sensor fluorescence
Settings: stimulation: mock conditioned medium (-Hh); compound concentration: 2 uM; 24 h
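Further: flow cytometry read-out as median GFP intensity of gated cells, compounds added 30 min before Hh-conditioned or mock medium, mock-treated cells serving as unstimulated baseline.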

Point of comparison: `COc1ccccc1N1CCN(CC(O)COc2cccc3ccccc23)CC1` (stereo unspecified) [Naftopidil-Dihydrochloride], “normalized SmoIP GFP fluorescence” value -1.88%. Against it:
- Cc1[nH]c2ccccc2c1CCNCc1ccc(/C=C/C(=O)NO)cc1 — higher, 81.3%
- N#CC(=C(/N)Sc1ccccc1N)/C(C#N)=C(/N)Sc1ccccc1N — higher, 23.1%
- NC(=O)Nc1cc(-c2cccc(F)c2)sc1C(=O)N[C@H]1CCCNC1 — higher, 45%
- Nc1ccc(C(=O)Nc2cccc(-c3nc(N4CCOCC4)c4oc5ncccc5c4n3)c2)cn1 — higher, 5.45%
- COc1ccc2cc(-c3nc(-c4ccc([S+](C)[O-])cc4)[nH]c3-c3ccncc3)ccc2c1 (stereo unspecified) [Tie2-kinase-inhibitor] — higher, 21.9%
- Oc1nc(-c2ccc(C(F)(F)F)cc2)nc2c1CSCC2 — higher, 5.66%
- O=c1cc(-c2cccc3c2Sc2ccccc2S3)oc(N2CCOCC2)c1 — higher, 2.43%
- C=C1C(=O)O[C@@H]2/C=C(\C)CC/C=C(\C)CC[C@@H]12 [Costunolide] — higher, 27.4%
- O=C(/C=C/c1ccc(CN(CCO)CCc2c[nH]c3ccccc23)cc1)NO — higher, 79.7%
- COc1cc(Nc2ncc(F)c(Nc3ccc4c(n3)NC(=O)C(C)(C)O4)n2)cc(OC)c1OC [R406(free-base)] — higher, 9.32%
- CCOC(=O)[C@H](CCc1ccccc1)N[C@H]1CCc2ccccc2N(CC(=O)O)C1=O [Benazepril-hydrochloride] — higher, 1.35%
- CCOC(=O)[C@H]1O[C@@H]1C(=O)N[C@@H](CC(C)C)C(=O)NCCC(C)C [Aloxistatin] — higher, 3.51%
- CCOc1cc(CC(=O)N[C@@H](CC(C)C)c2ccccc2N2CCCCC2)ccc1C(=O)O [Repaglinide] — higher, 6.52%
- COc1ccccc1OCC(O)CN1CCN(CC(=O)Nc2c(C)cccc2C)CC1 (stereo unspecified) [Ranolazine-dihydrochloride] — higher, 2.97%
- OC(CCN1CCCCC1)(c1ccccc1)C1CC2C=CC1C2 (stereo unspecified) [Biperiden-hydrochloride] — higher, 2.64%
- COc1ccc(-c2nc(N3CCOCC3)c3sc(CN(C)c4ncc(C(=O)NO)cn4)cc3n2)cn1 [cudc-907] — higher, 82.3%
- CC(C)CCNC(=O)C(CC(C)C)NC(=O)C1OC1C(=O)O (stereo unspecified) [loxistatin-acid-e-64c] — higher, 34.9%
- O=c1c(-c2ccc(O)cc2)coc2cc(O)cc(O)c12 [Genistein] — higher, -0.804%
- COc1c(C)c2c(c(O)c1C/C=C(\C)CCC(=O)OCCN1CCOCC1)C(=O)OC2 [Mycophenolate-mofetil-(CellCept)] — higher, 5.98%
- CN1CCN(CCOc2cc(OC3CCOCC3)c3c(Nc4c(Cl)ccc5c4OCO5)ncnc3c2)CC1 — higher, 10.4%
- O=C(Nc1ccc(OC(F)(F)F)cc1)c1sccc1NCc1ccnc2ccccc12 — higher, 9.86%
- CCOC(=O)N1CCC(=C2c3ccc(Cl)cc3CCc3cccnc32)CC1 [Loratadine] — higher, 11%
- COc1cc(Nc2nc3ccccc3nc2NS(=O)(=O)c2ccc(NC(=O)c3ccc(C)c(OC)c3)cc2)cc(OC)c1 — higher, 5.66%
- Nc1ncn([C@H]2C[C@H](O)[C@@H](CO)O2)c(=O)n1 [Decitabine] — higher, 25.6%
- C[C@]12CCC3=C4CCC(=O)C=C4CC[C@H]3[C@@H]1CC[C@@]2(O)CC#N [Dienogest] — higher, 10.2%
- CC1=C(C(=O)Nc2cc3cn[nH]c3cc2F)C(c2ccc(C(F)(F)F)cc2)CC(=O)N1 (stereo unspecified) — the same, -1.88%
- CCNC(=O)c1noc(-c2cc(C(C)C)c(O)cc2O)c1-c1ccc(CN2CCOCC2)cc1 — higher, 32.9%
- NC(=S)N/N=C/c1ncccc1N [triapine] — lower, -3.71%
- NC(=O)c1cn(Cc2c(F)cccc2F)nn1 [Rufinamide] — higher, 1.89%
- C[C@]12CC[C@@H]3c4ccc(O)cc4C[C@@H](CCCCCCCCC[S+]([O-])CCCC(F)(F)C(F)(F)F)[C@H]3[C@@H]1CC[C@@H]2O (stereo partly specified) [Fulvestrant] — higher, 12.4%
- C[C@]12C=CC(=O)N[C@@H]1CC[C@@H]1[C@@H]2CC[C@]2(C)[C@@H](C(=O)Nc3cc(C(F)(F)F)ccc3C(F)(F)F)CC[C@@H]12 [Dutasteride] — higher, 4.26%
- Clc1ccc(C2(c3ccc(-c4cn[nH]c4)cc3)CCNCC2)cc1 — higher, 17.1%
- COc1cc2c(Oc3ccc4[nH]c(C)cc4c3F)ncnc2cc1OCCCN1CCCC1 [Cediranib] — higher, 52.4%
- Cc1ccc(-n2nc(C(C)(C)C)cc2NC(=O)Nc2ccc(OCCN3CCOCC3)c3ccccc23)cc1 [BIRB-796-(Doramapimod)] — higher, 72.2%
- N=C(N)Nc1ccc(C(=O)Oc2ccc3cc(C(=N)N)ccc3c2)cc1 [Nafamostat-mesylate] — higher, 16.2%
